TDP1 cell noCPT – qHTS for Inhibitors of human tyrosyl-DNA phosphodiesterase 1 (TDP1): qHTS in cells in absence of CPT; DT40 Tdp1-/- hTDP1 cells, no CPT, ATP luminescence, 48 h; Potency, µM (series often up to 46.2 µM), hits mostly inhibitors; 420,000 compounds, 15% hits; AID 686978, 2013; also: nearly all actives have a fitted effect of over 55% in size
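Chicken DT40 Tdp1-/- cells stably complemented with human TDP1 were seeded at 400 cells/well with DMSO in place of 20 nM camptothecin. After compound pinning, cells grew at least 48 hr at 37 °C; viability read by CellTiter-Glo luminescence.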
IL1B secr inh – blocks inflammasome-driven IL-1 beta release | THP-1 LPS/ATP IL-1B secretion, AlphaLISA, 16 h; active compounds read low | activity change, % at 57.5 µM | 360,000 compounds, 4.7% hits; in the data active = activity change below about -50%; inconclusive = mostly about -30% to -49%
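THP-1 cells pretreated 1 hr with compounds (up to 57.5 uM final), then stimulated with LPS (250 ng/mL final) plus ATP (1.25 mM final); secreted IL-1B measured by AlphaLISA after 16 hr, decreased signal indicating inhibition.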
HT1080 IDH1KD tx – HT-1080 IDH1 knockdown cell toxicity (counter line); HT-1080 IDH1 knockdown viability, ATP luminescence, 48 h; Potency, µM (series often up to 46.1 µM), actives largely listed as cytotoxic; 360,000 compounds, 2% hits; AID 686971
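Using the IDH1-knockdown HT-1080 line run in the same batch and compound series as the NT line, viability after 48 h at 37 °C was determined by CellTiter-Glo luminescence and expressed as % activity.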
TDP1 cell CPT – DT40-hTDP1 cell growth loss with CPT; chicken DT40 Tdp1-/-;hTDP1 cells + 20 nM CPT, ATP luminescence, 48 h; AID 686979; 420,000 compounds, 12% hits; Potency, µM (highest dose often 46.2 µM), usual class: inhibitors; also: nearly all actives have a fitted effect of over 55% in size
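Chicken DT40 Tdp1-/- cells stably complemented with human TDP1 were seeded at 400 cells/well in medium containing 20 nM camptothecin, exposed to pin-transferred compounds, and grown at 37 °C for at least 48 hr. Viability was read as ATP luminescence.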
HT1080NT lethal – kills 2HG-producing HT-1080-NT fibrosarcoma cells; 360,000 compounds, 1.6% hits; Potency, µM (top dose mostly 46.1 µM), most hits filed as cytotoxic; HT-1080-NT fibrosarcoma viability, CellTiter-Glo ATP luminescence, 48 h;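 also: NT is the 2HG producing partner of a matched IDH1 knockdown line; nearly all actives have a fitted effect of over 55% in size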
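A 48-hour cytotoxicity screen used HT-1080-NT cells plated 2 hours before compound delivery. ATP-based CellTiter-Glo luminescence measured viability, normalized to DMSO and no-cell controls.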
Hits are given with their value; 0 = inactive; ? = inconclusive; - = no result given. This is a sample that favours compounds with a hit; in the whole collection about 19% have one here. Unless noted, calls follow the shape of the dose curve; as a rule, active = well fitted curve in the direction sought with a large enough effect; inconclusive = small, poorly fitted or top-dose-only effect, or another doubt; inactive = no such curve, though single readings can be large; an effect the other way counts as inactive or inconclusive.

SMILES	TDP1 cell noCPT	IL1B secr inh	HT1080 IDH1KD tx	TDP1 cell CPT	HT1080NT lethal
O=[N+]([O-])c1ccc(OCc2cn([C@@H](CO)c3ccccc3)nn2)c(Br)c1	0	0	0	0	0
COc1cc(O)cc(O)c1C(=O)/C=C/c1ccccc1	14.6µM	-106.1	0	14.6µM	0
O=C(NCc1ccncc1)c1ccc(OCc2ccccc2)cc1	13µM	0	0	21µM	0
N/C(=N\OC(=O)c1cccc([N+](=O)[O-])c1)c1ccccn1	0	0	0	?	0
CNC1CCCN(c2c(F)cc3c(=O)c(C(=O)O)cn(C4CC4)c3c2OC)C1 (configuration not stated)	0	-	-	0	-
COc1cc(SC)ccc1C(=O)Nc1cccc(C2OCCCO2)c1	?	?	0	0	0
CCn1c2c(c3cc(C(=O)O)ccc31)CCCC2=O	25.9µM	0	0	?	0
COc1ccccc1N1CCN(S(=O)(=O)CCNC(=O)COc2ccccc2F)CC1	?	-	-	0	-
CCOC(=O)c1[nH]c2ccc(OC)cc2c1NC(=S)N1CCN(c2cccc(C)c2C)CC1	?	0	?	?	?
O=C1CN(C(=O)c2ccccc2)c2ccccc2N1	0	0	0	0	0
Cc1ccc(-c2noc(CCC(=O)NC3CCCc4ccccc43)n2)cc1 (configuration not stated)	2.3µM	0	0	9.2µM	0
CC(C)c1ccc(NC(=S)N2CCN(Cc3ccccc3)CC2)cc1	26µM	0	0	?	0
C=C1CCC[C@]2(C)C[C@H]3OC(=O)C(CN4CCCCC4CO)[C@H]3CC12 (some centres not stated)	12µM	-	?	4.6µM	?
Cn1c(=O)c2cc(NC(=O)OCCF)ccc2n1Cc1cccc(C(F)(F)F)c1	23µM	0	0	23µM	0
COc1ccc(C(O)(C2CCCCC2)C(CN2CCOCC2)c2ccccc2)cc1 (configuration not stated)	?	0	?	25.9µM	?
CC(=O)N1CCOc2ccc(S(=O)(=O)NCC3CCC(C(=O)Nc4ccc(C)cn4)CC3)cc21 (configuration not stated)	13µM	0	0	15µM	0
C[C@H]1CCC(=O)N([C@H](CN=[N+]=[N-])Cc2ccccc2)CC1	?	0	0	0	0
CC(=O)Nc1ccc(NC(=O)c2nc(-c3ccccc3)oc2C)cc1	0	0	0	?	0
Cc1cc(N(C)/N=C/c2ccccc2O)nc(-c2ccccc2O)n1	4.1µM	0	0	5.8µM	0
CCC(C)NC(=O)C(Cc1ccccc1)n1cccc1 (configuration not stated)	0	0	0	0	0
CC(=O)c1cccc(NC(=O)CSc2nc3c(=O)n(C)c(=O)n(C)c3n2C)c1	0	-	-	0	-
O=C(c1ccccc1Sc1ccc([N+](=O)[O-])cc1Cl)N1CCOCC1	?	-72	0	?	0
Cc1ccc(S(=O)(=O)ON2C(=O)c3ccccc3C2=O)c(C)c1	1.03µM	-78.1	?	0.82µM	?
Cc1nsc2nc3c(F)c(F)c(F)c(F)c3cc12	?	-97	?	?	0
COc1cc2c(cc1OC)[C@H](C)N(C(=O)NCc1ccccc1)CC2	7.31µM	0	20.6µM	23.1µM	?
SMILES	TDP1 cell noCPT	IL1B secr inh	HT1080 IDH1KD tx	TDP1 cell CPT	HT1080NT lethal
CC(=O)N1CCC2(CC1)CN(C(c1ccccc1)c1ccccc1)C2	?	-	-	0	-
CCN(CC)C(=O)c1sc(N2C(=O)Nc3ccccc3N2O)c(C(=O)OC)c1C	0	0	0	0	0
COc1ccc(/C=N/NC(=O)c2ccoc2C)cc1O	0	0	0	0	0
O=C(Nn1cc(C(=O)Nc2ccccc2F)c2ccccc2c1=O)c1cnccn1	?	0	?	?	0
CC(=O)c1ccc(OC(=O)CCc2nc3ccccc3s2)cc1	?	0	0	0	0
FC(F)(F)c1cccc(N2CCN(c3ccc4nnc(-c5ccccc5)n4n3)CC2)c1	?	?	0	16µM	0
